Data published in the supplement of paper PMC13380429.

Test system: Vero E6 infected with SARS-CoV-2
Experiment: inhibition of SARS-CoV-2 cytopathic effect; higher = more antiviral protection, active = above 15
Conditions: 48 h

Measured: inhibition of SARS-CoV-2 cytopathic effect

Nc1c2ccccc2nc2ccccc12 [9-aminoacridine]
inactive: 1 nM -6.32% | 8.33 nM 1.57% | 100 nM -3.73% | 833.33 nM 0.13% | 10000 nM -28.3%

CN1CCN(C2=Cc3ccccc3Oc3ccc(Cl)cc32)CC1
inactive: 1 nM 1.06% | 8.33 nM 0.31% | 100 nM -0.45% | 833.33 nM -1.6% | 10000 nM -1.46%

Cc1c(Cl)cccc1S(=O)(=O)Nc1nc(NCCc2ccccc2)nc2c1CN(Cc1ccccc1)CC2
inactive: 1 nM 5.62% | 8.33 nM 1.85% | 100 nM 0.14% | 833.33 nM 0.89% | 10000 nM -1.37%

N=C(N)NCCCC[C@@H]1NC(=O)CCSSC[C@@H](C(N)=O)NC(=O)[C@@H]2CCCN2C(=O)[C@H](Cc2c[nH]c3ccccc23)NC(=O)[C@H](CC(=O)O)NC(=O)CNC1=O [eptifibatide]
inactive: 1 nM -0.98% | 8.33 nM 8.08% | 100 nM 3.25% | 833.33 nM 2.75% | 10000 nM -2.38%

O=C(O)c1cc(=O)c2ccccc2o1 [chromocarb]
inactive: 1 nM -1.09% | 8.33 nM -0.13% | 100 nM -0.55% | 833.33 nM 3.21% | 10000 nM -0.51%

CCCC(=O)O[C@]1(C(=O)CCl)[C@@H](C)C[C@H]2[C@@H]3CCC4=CC(=O)C=C[C@]4(C)[C@@]3(F)C(=O)C[C@@]21C [clobetasone-butyrate]
inactive: 1 nM -0.68% | 8.33 nM -1.04% | 100 nM -5.39% | 833.33 nM -1.94% | 10000 nM 0.48%

CC(COc1ccccc1)N(CCCl)Cc1ccccc1 (stereo not given) [phenoxybenzamine]
inactive: 1 nM 2.45% | 8.33 nM 2.51% | 100 nM 1.57% | 833.33 nM 0.91% | 10000 nM -0.17%

CC(C)c1cnn2c(NCc3ccccc3)cc(NCCCCCCN)nc12
inactive: 1 nM 2.49% | 8.33 nM -1.33% | 100 nM -2.16% | 833.33 nM 1.83% | 10000 nM -12.8%

COC(c1ccccc1)(c1ccccc1)[C@H](Oc1nc(C)cc(C)n1)C(=O)O [ambrisentan]
inactive: 1 nM -4.05% | 8.33 nM -0.7% | 100 nM -1.38% | 833.33 nM -0.18% | 10000 nM -3.02%

OC[C@H]1O[C@@H](OCCc2ccc(O)cc2)[C@H](O)[C@@H](O)[C@@H]1O [salidroside]
inactive: 1 nM -0.77% | 8.33 nM 0.23% | 100 nM -0.6% | 833.33 nM 0.45% | 10000 nM -0.54%

NC(=O)c1[nH]cnc1O
inactive: 1 nM 0.65% | 8.33 nM 1.77% | 100 nM 0.2% | 833.33 nM -1.72% | 10000 nM 3.24%

Cc1c(N(C)CS(=O)(=O)O)c(=O)n(-c2ccccc2)n1C [metamizole]
inactive: 1 nM 5.03% | 8.33 nM 0.47% | 100 nM -1.36% | 833.33 nM -3.82% | 10000 nM 0.29%

CN(C)CCc1c[nH]c2ccc(C[C@H]3COC(=O)N3)cc12 [zolmitriptan]
inactive: 1 nM -2.55% | 8.33 nM 2.01% | 100 nM -1.58% | 833.33 nM -2.13% | 10000 nM -2.93%

Oc1nc(O)c2cn[nH]c2n1 [oxypurinol]
inactive: 1 nM -1.15% | 8.33 nM -1.53% | 100 nM -2.43% | 833.33 nM -2.52% | 10000 nM 1.11%

FC(F)OC(F)(F)C(F)Cl (stereo not given) [enflurane]
inactive: 1 nM 1.24% | 8.33 nM 0.43% | 100 nM 1.56% | 833.33 nM -3.51% | 10000 nM -3.14%

CC(C)(Cc1c[nH]c2ccc(Cl)cc12)NCCOc1ccccc1OCC1CC1
inactive: 1 nM 0.45% | 8.33 nM -0.91% | 100 nM 0.78% | 833.33 nM -2.24% | 10000 nM -19.4%

CS(=O)(=O)c1ccc(-c2cnc(NCc3ccco3)n3cnnc23)cc1
inactive: 1 nM 4.45% | 8.33 nM 2.39% | 100 nM 0.36% | 833.33 nM -0.76% | 10000 nM -0.13%

CC(C)NC(=O)c1ccc(C#Cc2ccncc2)cn1
inactive: 1 nM -1% | 8.33 nM 1.41% | 100 nM 2.79% | 833.33 nM 1.58% | 10000 nM 13.2%

O=C([O-])C(O)[C@H](O)[C@@H](O)[C@H](O)[C@H](O)CO.O=C([O-])C(O)[C@H](O)[C@@H](O)[C@H](O)[C@H](O)CO.[Ca+2] (stereo not given in full) [calcium-gluceptate]
inactive: 1 nM -7.86% | 8.33 nM -1.7% | 100 nM -4.55% | 833.33 nM -3.31% | 10000 nM -3.66%
